This is an account of results in PubChem BioAssay (NCI).

What all share (assay): NCI-60 one-dose screen, 48 h (100 = growth as untreated, 0 = no growth, -100 = all killed)
In one assay the test system is NCI-H23 lung. The following applies: 10 µM unless noted.
Another assay deals with NCI-H226 lung. The following applies: 10 µM unless noted.
The test system of a further assay is NCI-H322M lung. The following applies: 10 µM unless noted.
Another assay concerns NCI-H460 lung. The following applies: 10 µM unless noted.
The next assay relates to HOP-92 NSCLC. The following applies: 10 µM.
The next assay deals with NCI-H522 lung. The following applies: 10 µM.
A further assay deals with A549/ATCC NSCLC. The following applies: 10 µM unless noted.
In another assay the test system is 786-0 renal. The following applies: 10 µM unless noted.
A further assay has as its system COLO 205 colon. The following applies: 10 µM unless noted.
A further assay concerns DU-145 prostate. The following applies: 10 µM unless noted.
The subject of another assay is K-562 leukemia. The following applies: 10 µM unless noted.
The next assay concerns MALME-3M melanoma. The following applies: 10 µM unless noted.
In a further assay the test system is MDA-MB-231 breast. The following applies: 10 µM unless noted.
The test system of a further assay is RXF 393 renal. The following applies: 10 µM unless noted.
The next assay relates to SF-268 CNS. The following applies: 10 µM unless noted.
Another assay concerns SF-295 CNS. The following applies: 10 µM unless noted.
Another assay relates to SF-539 CNS. The following applies: 10 µM unless noted.
For another assay, the system named is UACC-257 melanoma. The following applies: 10 µM unless noted.
A further assay relates to M14 melanoma. The following applies: 10 µM unless noted.

Compounds without any hit were thinned out: in the full panel of roughly 83,000, 20% have a hit.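 Cell lines were cultured in 96-well plates, exposed to a single compound concentration, and assessed for percent growth 48 hours later.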 Values without a mark were called inactive. The source made the active and inactive calls. How the source made its calls: active means growth percent below 10; inactive means the rest.

`O=C(N/N=C\c1ccc(Cl)cc1)C(=O)N/N=C\c1ccc(Cl)cc1`: the growth in the assay with NCI-H23 lung was 102%; in the assay on NCI-H226 lung it was 110%; in the assay with NCI-H322M lung it was 92.9%; with NCI-H460 lung, 103%; with HOP-92 NSCLC, 92.3%; in the assay with NCI-H522 lung it was 101%. In addition, the growth in the assay on A549/ATCC NSCLC is 102%; with 786-0 renal, 91.2%; with COLO 205 colon it was 97%; with DU-145 prostate, 123%; in the assay with K-562 leukemia it was 95.2%; in the assay with MALME-3M melanoma it was 89.6%. For the same molecule, the growth is 91.3% with MDA-MB-231 breast; 118% in the assay on RXF 393 renal; 120% with SF-268 CNS; 96.8% with SF-295 CNS; 99.5% in the assay on SF-539 CNS; 108% with UACC-257 melanoma. Moreover, the growth with M14 melanoma was 103%.

Take `COc1ccccc1Cn1cc2c(c1)-c1oncc1CC2`: the growth in the assay on NCI-H23 lung was 20.6%; in the assay on NCI-H226 lung it was 38.9%; in the assay on NCI-H322M lung, 24%; in the assay on NCI-H460 lung, 4.04% (active); in the assay with HOP-92 NSCLC it was 80.3%; in the assay on NCI-H522 lung, 43.3%. For the same molecule, the growth in the assay with A549/ATCC NSCLC was 28.9%; with 786-0 renal, 38.6%; in the assay on COLO 205 colon it was -28.2% (active); in the assay on DU-145 prostate it was 22.5%; in the assay on K-562 leukemia it was 15.9%; in the assay with MDA-MB-231 breast it was 16.5%. For the same molecule, the growth with RXF 393 renal was 4.54% (active); in the assay with SF-268 CNS, 35.2%; with SF-295 CNS, -28.8% (active); in the assay on SF-539 CNS, -13.8% (active); in the assay on UACC-257 melanoma it was 66.7%; in the assay with M14 melanoma it was 14.4%.

Consider `COc1ccc(Cn2cc3c(c2-c2ccc(O)cc2)CCc2cnoc2-3)cc1`, for which the growth is 20.5% in the assay with NCI-H23 lung; 24.1% with NCI-H226 lung; 18.8% in the assay with NCI-H322M lung; 1.39% (active) with NCI-H460 lung; 93.1% in the assay with HOP-92 NSCLC; 35.7% in the assay with NCI-H522 lung. The growth with A549/ATCC NSCLC is 32.3%; in the assay with 786-0 renal, 28.9%; with COLO 205 colon, -17.6% (active); in the assay on DU-145 prostate, 20.2%; in the assay with K-562 leukemia, 12%; with MDA-MB-231 breast, 18%. Besides, the growth in the assay with RXF 393 renal is 6.55% (active); in the assay with SF-268 CNS, 45.5%; in the assay with SF-295 CNS, -24.6% (active); in the assay on SF-539 CNS, -16.2% (active); in the assay with UACC-257 melanoma, 70.8%; in the assay with M14 melanoma it was 9.96% (active).

Regarding `COc1ccc(C(=O)c2no[n+]([O-])c2C(=O)c2ccc(OC)cc2)cc1`, the growth in the assay with NCI-H23 lung is 89.6%; with NCI-H226 lung, 41.7%; in the assay with NCI-H322M lung it was 83.8%; in the assay with NCI-H460 lung, 89.8%; with HOP-92 NSCLC, -73.5% (active); with NCI-H522 lung, -88.3% (active). For the same molecule, the growth in the assay on A549/ATCC NSCLC is 94.8%; in the assay on 786-0 renal, -98.7% (active); in the assay on COLO 205 colon, -85.7% (active); with DU-145 prostate, 81.1%; with K-562 leukemia, -100% (active); in the assay with MALME-3M melanoma it was -69.5% (active). Besides, the growth with MDA-MB-231 breast was 57.4%; in the assay on SF-268 CNS it was -38.5% (active); with SF-295 CNS, 92.8%; in the assay with SF-539 CNS, 89.3%; in the assay on UACC-257 melanoma, 13.4%.

As for `O=C(Oc1ccccc1)c1ccccc1Cl`, the growth in the assay with NCI-H23 lung is 104%; with NCI-H226 lung it was 106%; with NCI-H322M lung it was 104%; in the assay with NCI-H460 lung, 103%; with HOP-92 NSCLC, 90.1%; in the assay on NCI-H522 lung, 121%. Also, the growth in the assay with A549/ATCC NSCLC is 99.9%; in the assay with 786-0 renal, 101%; in the assay on COLO 205 colon it was 104%; in the assay on DU-145 prostate, 114%; in the assay on K-562 leukemia, 107%; with MALME-3M melanoma, 101%. In addition, the growth with MDA-MB-231 breast is 111%; in the assay on RXF 393 renal it was 110%; with SF-295 CNS, 110%; in the assay on SF-539 CNS it was 94.2%; in the assay with UACC-257 melanoma it was 102%; in the assay with M14 melanoma, 102%.

`O=S(=O)(O)c1ccc2c(c1)Sc1cc(S(=O)(=O)O)ccc1O2`: the growth in the assay with NCI-H23 lung was 109%; in the assay with NCI-H226 lung, 118%; with NCI-H322M lung, 118%; with NCI-H460 lung it was 118%; with HOP-92 NSCLC, 98.5%; in the assay on NCI-H522 lung it was 107%. The growth was 99.5% with A549/ATCC NSCLC; 108% in the assay with 786-0 renal; 111% in the assay on COLO 205 colon; 116% with DU-145 prostate; 100% with K-562 leukemia; 101% with MDA-MB-231 breast. In addition, the growth in the assay on RXF 393 renal was 116%; in the assay with SF-268 CNS it was 112%; in the assay with SF-295 CNS, 103%; in the assay with SF-539 CNS, 117%; in the assay with UACC-257 melanoma it was 108%; in the assay on M14 melanoma it was 107%.

For the molecule `c1ccc(-c2cn3ccnc3c(-c3ccc4ncn(C5CCCCC5)c4c3)n2)cc1`, the growth is 54.7% in the assay with NCI-H23 lung; 66.1% in the assay with NCI-H226 lung; 94.8% in the assay with NCI-H322M lung; 62.2% with NCI-H460 lung; 46.3% with HOP-92 NSCLC; 41.9% in the assay with NCI-H522 lung. The growth in the assay with A549/ATCC NSCLC is 66.7%; in the assay on 786-0 renal it was 63.2%; in the assay with COLO 205 colon it was 79.3%; with DU-145 prostate, 70.7%; in the assay on K-562 leukemia, 29.4%; with MDA-MB-231 breast it was 58.5%. The growth in the assay with RXF 393 renal was 55%; with SF-268 CNS, 78.2%; in the assay with SF-295 CNS it was 60.2%; with SF-539 CNS, 72.2%; in the assay on UACC-257 melanoma, 94.8%; in the assay with M14 melanoma it was 61.8%.

Turning to `CCNc1nnc(COc2ccc(CNC(=O)CCCC/C=C/C(C)C)cc2OC)o1`, the growth in the assay on NCI-H23 lung was 93.7%; in the assay on NCI-H226 lung, 101%; with NCI-H322M lung it was 107%; in the assay on NCI-H460 lung it was 103%; with HOP-92 NSCLC, 98.3%; with NCI-H522 lung it was 83.7%. For the same molecule, the growth in the assay with A549/ATCC NSCLC is 97%; in the assay with 786-0 renal, 95.5%; with COLO 205 colon it was 110%; in the assay on DU-145 prostate, 109%; in the assay on K-562 leukemia, 91.6%; in the assay on MDA-MB-231 breast it was 104%. The growth with RXF 393 renal is 120%; in the assay with SF-268 CNS, 97.1%; with SF-295 CNS, 97.1%; with SF-539 CNS it was 104%; in the assay with UACC-257 melanoma, 105%; in the assay on M14 melanoma it was 102%.
